Composite z-score and z-score data for ten molecules are collected here from PubChem BioAssay.

The test system of experiment [1] is Human papillomavirus type 1a protein E7 (residues 44-93). Nature of the experiment: HPV1a E7 fragment binders on microarrays, primary screen, biochemical, small-molecule microarray, residues 44-93, 635 nm fluorescence (AID 1108).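 Note: E7 fragment applied at 1 µg/mL in TBST for 1 h at 4 C; score combines spot fluorescence with its signal to noise ratio.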 The conditions noted are these: small-molecule microarray binding, fluorescence 635 nm; higher = more signal.
Experiment [2] is described as follows: modulators of HCV replicon luciferase signal, primary screen, HCV replication inhibitor project, Huh7 cells, luciferase reporter (AID 1109).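 Note: huh7 hepatoma cells harbouring a luciferase neomycin HCV replicon reporter; luciferase luminescence as measure of HCV replicon replication; test concentration not given here.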 The conditions noted are these: 48 h, higher = more signal. In general terms: In antiviral work, replicon cells carry a viral genome segment that copies itself.
The target in experiment [3] is Left-right determination factor 2 (Homo sapiens) (UniProt O00292). Nature of the experiment: LEFTY2 binders on small-molecule microarrays, primary screen, biochemical, small-molecule microarray, 635 nm fluorescence scan (AID 1110). Particulars: LEFTY2 binding, higher = more signal.
Experiment [4] deals with Calmodulin-1 (Homo sapiens) (UniProt P0DP23). The experiment is described as follows: CALM1 binders on microarrays, EGTA buffer, profiling panel, biochemical, small-molecule microarray, Cy5-labelled CALM1 (AID 1111).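 Note: labelled calmodulin applied in Tris saline Tween buffer holding calcium plus EGTA and DTT.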 The conditions noted are these: Cy5-CALM1 binding fluorescence, higher = more signal.
For experiment [5] the target is unchanged. Nature of the experiment: calcium-bound CALM1 binders on microarrays, profiling panel, artefact control for SMM control-protein annotation, biochemical, small-molecule microarray, Cy5-labelled CALM1, plus calcium (AID 1112).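 Note: score merges spot fluorescence with signal to noise from triplicate slides.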 The conditions noted are these: Cy5-CALM1 binding fluorescence, higher = more signal.
Experiment [6] can be described thus: small-molecule microarray binders of probe aWnt5a, primary screen, biochemical, biotinylated probe, 635/667 nm fluorescence (AID 1113).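 Note: score merges 667 nm fluorescence intensity with signal-to-noise per printed feature.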 Particulars: higher = more signal.
Experiment [7] can be described thus: small-molecule microarray binders of probe aShh, primary screen, biochemical, biotinylated probe, 635/667 nm fluorescence (AID 1114).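 Note: probe is biotin-labelled aShh protein from a stem cell growth factor screen; measures binding of labelled protein to compounds printed on the slide; score merges feature fluorescence at 667 nm with signal-to-noise.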 Particulars: higher = more signal.
A short description of experiment [8]: small-molecule microarray binders of probe aNog, primary screen, biochemical, biotinylated probe, 635/667 nm fluorescence (AID 1115).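 Note: probe is biotinylated aNog protein used at 0.15 µg/mL for 1 h at 4 C; z-score combines 667 nm fluorescence of each spot with its signal to noise.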 The conditions noted are these: higher = more signal.
The target in experiment [9] is Torsin-1A-interacting protein 1 (Homo sapiens) (UniProt Q5JTV8). The experiment is described as follows: LAP1 binders from COS7 cell lysate, primary screen, small-molecule microarray, 635/667 nm fluorescence (AID 1116). Particulars: COS7-hLAP1 lysate binding, 635 nm fluorescence, higher = more signal.
The target in experiment [10] is Alpha-bungarotoxin (Bungarus multicinctus) (UniProt P60615). The experiment is described as follows: alpha-bungarotoxin binders on microarray, profiling panel, artefact control for SMM control protein annotation, biochemical, small-molecule microarray, Alexa647 label, 635/667 nm fluorescence (AID 1117). The conditions noted are these: alpha-BTX-A647 binding fluorescence, higher = more signal.
Sequence of Alpha-bungarotoxin (Bungarus multicinctus) (P60615 whole entry, looked up): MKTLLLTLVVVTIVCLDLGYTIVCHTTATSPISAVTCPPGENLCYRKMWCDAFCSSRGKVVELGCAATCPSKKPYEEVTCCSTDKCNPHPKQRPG

Sequence of Torsin-1A-interacting protein 1 (Homo sapiens) (Q5JTV8 whole entry, looked up): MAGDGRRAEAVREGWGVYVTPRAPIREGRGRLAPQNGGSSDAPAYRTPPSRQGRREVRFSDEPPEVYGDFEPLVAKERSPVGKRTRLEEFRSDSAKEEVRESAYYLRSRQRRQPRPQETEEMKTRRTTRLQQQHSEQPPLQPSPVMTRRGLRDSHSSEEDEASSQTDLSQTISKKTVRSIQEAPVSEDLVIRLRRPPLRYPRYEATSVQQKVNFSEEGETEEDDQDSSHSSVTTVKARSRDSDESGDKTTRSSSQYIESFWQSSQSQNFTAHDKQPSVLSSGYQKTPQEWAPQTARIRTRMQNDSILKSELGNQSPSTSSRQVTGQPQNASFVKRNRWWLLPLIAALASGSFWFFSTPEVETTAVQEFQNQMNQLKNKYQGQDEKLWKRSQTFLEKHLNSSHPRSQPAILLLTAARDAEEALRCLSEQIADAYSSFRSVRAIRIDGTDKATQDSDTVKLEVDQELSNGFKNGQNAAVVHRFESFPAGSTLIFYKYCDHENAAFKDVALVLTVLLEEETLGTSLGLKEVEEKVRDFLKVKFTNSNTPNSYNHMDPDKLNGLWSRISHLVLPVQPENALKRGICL
Sequence of Left-right determination factor 2 (Homo sapiens) (O00292 whole entry, looked up): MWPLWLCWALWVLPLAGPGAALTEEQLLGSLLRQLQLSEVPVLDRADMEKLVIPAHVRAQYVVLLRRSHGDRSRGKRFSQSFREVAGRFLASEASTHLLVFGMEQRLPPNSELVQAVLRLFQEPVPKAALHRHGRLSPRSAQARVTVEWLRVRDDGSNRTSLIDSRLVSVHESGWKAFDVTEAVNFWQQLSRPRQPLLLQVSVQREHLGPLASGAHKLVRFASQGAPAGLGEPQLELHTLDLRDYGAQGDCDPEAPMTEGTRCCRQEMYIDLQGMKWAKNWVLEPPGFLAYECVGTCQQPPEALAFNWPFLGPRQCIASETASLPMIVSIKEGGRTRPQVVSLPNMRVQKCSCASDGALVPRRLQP

As to `CC(CO)N1C(=O)[C@@H]2C3C(=O)OCCC/C=C\[C@H]3OC23C=CCN(C(C)(C)C)C(=O)[C@@H]13` (stereo not given in full), the composite z-score in experiment [1] was -0.898; in [3] it was -0.0466; in experiment [4], -0.565; in experiment [5] it was -0.769; in experiment [6] it was -0.192; in [7] it was 0.108. The composite z-score in [8] was -0.147; in experiment [9], 0.859; in experiment [10] it was 0.149. Moreover, the z-score in [2] amounted to 0.367.
In the case of `O=C(OCc1ccccc1)C1=CCC2c3[nH]c4ccccc4c3C(=O)C1N2S(=O)(=O)c1ccccc1[N+](=O)[O-]` (stereo not given), the composite z-score is 1.42 in experiment [1]; 0.831 in experiment [3]; 0.418 in experiment [4]; -0.369 in experiment [5]; 0.0597 in experiment [6]; 0.14 in [7]. Also, the results for the composite z-score in experiment [8], in [9] and in experiment [10] were -0.549, 0.432 and 0.584, respectively. This molecule displayed a z-score in experiment [2] of -2.6.
With `O=C1c2ccccc2[C@](Cc2ccccc2I)(C(=O)NCCN2CCOCC2)[C@H](c2ccc(CO)cc2)N1Cc1ccccc1Cl`, the composite z-score is -0.612 in [1]; 0.945 in experiment [3]; 1.51 in experiment [4]; 0.0568 in [5]; 0.0215 in experiment [6]; -0.0011 in experiment [7]. Further, the composite z-score in [8] was -0.474; in experiment [9], 0.896; in experiment [10], 1.47. In [2], this molecule had a z-score of -2.64.
On to `O=C(NCCN1CCOCC1)[C@@H]1c2ccccc2C(=O)N(C2CCCCC2)[C@H]1c1ccc(CO)cc1`, for which the composite z-score in [1] is 1.44; in experiment [3], -0.0308; in experiment [4] it was 0.0999; in [5], -0.336; in experiment [6], -0.101; in experiment [7], -0.138. The values for the composite z-score in experiment [8], in experiment [9] and in experiment [10] were 0.76, 0.0614 and -0.0569, respectively. In [2], the z-score was -1.49.
`C=CCN1C(=O)[C@]2(O[C@H](CCn3cc([C@H](O)c4ccccc4)nn3)[C@@H]([Si](C)(C)c3ccc(OC)cc3)[C@@H]2C)c2cc(N3CCC3=O)ccc21`: the composite z-score was 1.34 in experiment [1]; 0.152 in experiment [3]; 0.439 in experiment [4]; -0.022 in experiment [5]; -0.0685 in [6]; 0.0253 in [7]. The results for the composite z-score in [8], in experiment [9] and in [10] were 0.328, 0.549 and 1.07, respectively. In experiment [2], this molecule yielded a z-score of -3.08.
As for `C[N+](C)(C)CCCCCCNC(=O)[C@@H]1C[C@@H]2C(=O)N[C@@H](Cc3ccccc3)C(=O)N2[C@@H]1c1cccc(OCCO)c1`, the composite z-score in experiment [1] was 0.44; in [3], 0.542; in experiment [4] it was -0.637; in [5], -0.792; in experiment [6], -0.107; in experiment [7], -0.0813. Further, the results for the composite z-score in experiment [8], in [9] and in experiment [10] were -0.364, 1.22 and 1.24, respectively. The same molecule showed a z-score in experiment [2] of 0.137.
Regarding `CC1CC/C=C\[C@H]2OC34C=CCN(Cc5ccccc5)C(=O)[C@H]3N(CCCO)C(=O)[C@@H]4C2C(=O)O1` (stereo not given in full), the composite z-score in experiment [1] was -0.537; in experiment [3] it was -2.03; in experiment [4] it was -0.226; in experiment [5], 0.876; in [6] it was -0.202; in experiment [7], -0.449. Further, the results for the composite z-score in experiment [8], in [9] and in experiment [10] were 0.0522, -0.0302 and -0.973, respectively. This molecule showed a z-score in experiment [2] of -1.29.
For the molecule `CC(C)C(=C=CC[C@@H](O)c1ccc(OCCO)cc1)C[C@@H](O)COCc1ccccc1`, the composite z-score in experiment [1] is 0.702; in [3] it was 0.164; in experiment [4], -0.774; in experiment [5], -0.918; in experiment [6], 0.505; in experiment [7] it was -0.0553. Further, the composite z-score came out at 0.526 in experiment [8], 1.51 in experiment [9] and 0.119 in [10]. The same molecule came in with a z-score in experiment [2] of -0.453.
Take `CCC[C@@H]1C[C@@]1(CCC)[C@@H](NS(=O)(=O)c1cccc2cccnc12)c1ccc(Cl)cc1`: the composite z-score in experiment [1] is 1.23; in experiment [3], -0.385; in [4], 0.976; in [5] it was 1.28; in [6], 0.0839; in [7], 0.426. In addition, the composite z-score in experiment [8] was 1.1; in experiment [9], 0.731; in experiment [10], 0.6. The molecule also gave a z-score in experiment [2] of -1.38.
On to `C=C(CC1([C@@H](NP(=O)(c2ccccc2)c2ccccc2)[C@H]2C[C@@H]2CCCC)CC1)c1ccccc1`, for which the composite z-score was 1.23 in experiment [1]; -0.0117 in experiment [3]; 1.19 in experiment [4]; 1.15 in experiment [5]; 0.186 in experiment [6]; 0.257 in [7]. Besides, the composite z-score in [8] came out at 0.0585; in experiment [9], 1.17; in experiment [10], 0.598. The same molecule returned a z-score in experiment [2] of -0.776.
